For 21 compounds, DAPI nuclei signal change (viability), lower = more cytotoxic and inhibition results are on record in PubChem BioAssay AID651582 (Sanford-Burnham Center for Chemical Genomics, 2012).

The whole screen tested about 230,000 compounds, of which about 1,500 (0.65%) were called active. The sample holds actives, similar compounds and a random draw of the others, so the mix is not that of the screen.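 Rule for the calls: active = pattern-corrected inhibition of lipid staining of at least 50% with the nuclear-stain viability signal not falling by more than 50%; inactive = the rest, inconclusive results apart.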

A short description of this assay: TAG lipid buildup reduction in H9c2 cells – cell-based, uHTS, fluorescence, primary screen (AID 651582).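 For inhibition: 0% = DMSO wells and 100% = triacsin C control wells.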 As to conditions: Nile Red lipid (TAG) fluorescence, at 12.5 µM, cells loaded with 200 µM oleic acid; DAPI nuclei signal change (viability), lower = more cytotoxic: measured here: DAPI nuclei count viability; inhibition: stronger effect = higher value.
Usually inhibition stands for the drop in the measured response relative to a control, in per cent. Turning to `O=C(NCCN1CCOCC1)c1cc(-c2cccs2)nc2ccccc12`, the DAPI nuclei signal change (viability), lower = more cytotoxic is 34.9% and the inhibition is 13.5% (inactive).

As to `Nc1nnc(SCC(=O)Nc2ccc3nc(SCC(=O)Nc4ccccc4)sc3c2)s1`, the DAPI nuclei signal change (viability), lower = more cytotoxic is -9.1% and the inhibition was -21.4% (inactive).

In the case of `Cc1cccc(NC(=O)CN2C(=O)c3ccccc3C2=O)c1C`, the DAPI nuclei signal change (viability), lower = more cytotoxic amounted to 2.88% and the inhibition is -5.58% (inactive).

Turning to `O=C(CSc1nc2ccc(Nc3nc(N4CCOCC4)nc(N4CCOCC4)n3)cc2s1)NCc1ccco1`, the DAPI nuclei signal change (viability), lower = more cytotoxic is -0.911% and the inhibition was 54.6% (active).

For the compound `COc1ccc(C(=O)Nc2nc(-c3ccc(OC)cc3)c(-c3ccc([N+](=O)[O-])cc3)s2)cc1`, the DAPI nuclei signal change (viability), lower = more cytotoxic is -4.41% and the inhibition was 61.8% (active).

For `O=C1CC2(CCN(C(=O)COc3ccc(F)cc3)CC2)Oc2ccccc21`, the DAPI nuclei signal change (viability), lower = more cytotoxic was -14.6% and the inhibition is 21.4% (inactive).

Take `COc1cc(/C=C2\Oc3ccc(C#Cc4ccc(O)cc4)cc3C2=O)cc(OC)c1`: the DAPI nuclei signal change (viability), lower = more cytotoxic was -0.886% and the inhibition is 120% (active).

With `COc1ccc(NC(=O)CSc2nnc(C3CC3)n2C)cc1S(=O)(=O)N1CCCCC1`, the DAPI nuclei signal change (viability), lower = more cytotoxic is 9.15% and the inhibition is -10.9% (inactive).

Turning to `CCCC(=O)Nc1nc2ccc(NC(=O)c3c(F)c(F)c(OC)c(F)c3F)cc2s1`, the DAPI nuclei signal change (viability), lower = more cytotoxic is -22.6% and the inhibition was 70% (active).

Turning to `COc1cccc(CNc2nc3cc(-c4csc5ccccc45)sc3c(=O)n2C)c1`, the DAPI nuclei signal change (viability), lower = more cytotoxic came to 4.67% and the inhibition was 6.4% (inactive).

Turning to `Cc1cccc(N2CCN(c3ccc(NC(=O)/C=C\C(=O)O)cc3)CC2)c1`, the DAPI nuclei signal change (viability), lower = more cytotoxic turned out to be 1.52% and the inhibition was 7.15% (inactive).

Take `CC(=O)c1sc(NC(=O)c2ccc(C)cc2)nc1C`: the DAPI nuclei signal change (viability), lower = more cytotoxic is -3.26% and the inhibition is -5.37% (inactive).

In the case of `COc1ccc(OCC(=O)NNC(=O)c2ccc(-c3ccccc3)cc2)cc1`, the DAPI nuclei signal change (viability), lower = more cytotoxic was -4.12% and the inhibition was -6.97% (inactive).

Regarding `Oc1cccc2cc(-c3ccncc3)cnc12`, the DAPI nuclei signal change (viability), lower = more cytotoxic was -33.8% and the inhibition was 56.3% (active).

With `Cc1ccc(C)c(S(=O)(=O)N(C)c2ccc(OC(=O)C3CCN(C(=O)c4ccc(F)cc4)CC3)cc2)c1`, the DAPI nuclei signal change (viability), lower = more cytotoxic stood at 0.336% and the inhibition was -28% (inactive).

On to `CC1CN(Cc2ccco2)C(=S)N(c2ccccc2)C1=O` (configuration not stated), for which the DAPI nuclei signal change (viability), lower = more cytotoxic is -1.49% and the inhibition was -14.4% (inactive).

As to `O=C(Nc1ccc(C(=O)N2CCCCC2)cc1)c1cccc([N+](=O)[O-])c1`, the DAPI nuclei signal change (viability), lower = more cytotoxic was 5.03% and the inhibition is 3.82% (inactive).

For the compound `Cc1ccccc1-c1cc(C(=O)NCc2cccs2)n(CC2CC(c3cccnc3)=NO2)n1` (configuration not stated), the DAPI nuclei signal change (viability), lower = more cytotoxic is -34.7% and the inhibition is -1.76% (inactive).

`O=C(COC(=O)c1cccc(Cl)c1Cl)NC1CCCCCC1`: the DAPI nuclei signal change (viability), lower = more cytotoxic was 6.13% and the inhibition was -15.2% (inactive).

Consider `CCOc1ccc(-n2c(O)c(/C=N/Nc3nnc(C)c(=O)[nH]3)c3ccccc3c2=O)cc1`, for which the DAPI nuclei signal change (viability), lower = more cytotoxic is 5.58% and the inhibition was -10.7% (inactive).

Take `COc1cc(NC(=O)c2cc(-c3ccc(F)cc3OC(C)C)n[nH]2)cc(OC)c1OC`: the DAPI nuclei signal change (viability), lower = more cytotoxic is -6.58% and the inhibition was 5.57% (inactive).
